# Laboratory results published in the OligoGym collection.
# What was measured:
# Test in all cases: pooled miR-30 sensor sort-seq; sequence = guide strand
# Details in all cases: shRNA
# CPEB3 = molecular target: CPEB3
# CPD = molecular target: CPD
# CPNE5 = molecular target: CPNE5
# CRB1 = molecular target: CRB1
# CRB3 = molecular target: CRB3
# CREB5 = molecular target: CREB5
# CRTAM = molecular target: CRTAM
# CRX = molecular target: CRX
# Also: reference of the scale not given here.
sequence,measurement,setting,value
TTTATTGCATGCAGCAACCTGA,sensor-assay potency score (higher = more potent),CPEB3,-0.657
TTAGGTATAGCAACTGTGCTAG,sensor-assay potency score (higher = more potent),CPD,0.733
TTTGTTGGAACACAGCATCATC,sensor-assay potency score (higher = more potent),CPD,-1.01
TTGTTTGTACCTTTATTCCTTC,sensor-assay potency score (higher = more potent),CPD,-0.441
TTGATTCATTGTTTGAATCTGT,sensor-assay potency score (higher = more potent),CPD,0.522
TTTGAAAACAAACTATAGCTTG,sensor-assay potency score (higher = more potent),CPEB3,-0.549
TTGATTGAGCAGATGCACCAAA,sensor-assay potency score (higher = more potent),CPD,-0.419
TATTCTTGCAAGGTCTACCTTG,sensor-assay potency score (higher = more potent),CPD,-0.366
TAGTGTTATGAACCAAATCTGT,sensor-assay potency score (higher = more potent),CPD,-0.534
TAGTGCTGGATGATCTCTCCGA,sensor-assay potency score (higher = more potent),CPNE5,0.148
TATAACATTAACAACTTGGGGG,sensor-assay potency score (higher = more potent),CPEB3,0.19
TTCTTCATTTTCTTTTTCGGGT,sensor-assay potency score (higher = more potent),CPNE5,-0.414
TTGAAAACAAACTATAGCTTGA,sensor-assay potency score (higher = more potent),CPEB3,0.15
TATTTGTGAAGTCTGTATCCAA,sensor-assay potency score (higher = more potent),CPD,0.0284
TTTGTAAGTAGTCACTGGGTGA,sensor-assay potency score (higher = more potent),CPD,-0.0209
ATAAATATCTGTATTATCCTTC,sensor-assay potency score (higher = more potent),CRB1,0.756
TTACATCTTGGATACAGCCTTT,sensor-assay potency score (higher = more potent),CRB1,-0.193
ATAGCAGTGATGGCTTCTGGAC,sensor-assay potency score (higher = more potent),CRB3,-1.45
TTGGTCAGGGATCTCTGCCAGC,sensor-assay potency score (higher = more potent),CPNE5,-1.14
TACACTTCTACAAGAAAGCTGT,sensor-assay potency score (higher = more potent),CREB5,0.523
TGTCTGAACAAGAACAATCATT,sensor-assay potency score (higher = more potent),CRB1,-1.04
TTGAGGTCGATCTCACACTGGG,sensor-assay potency score (higher = more potent),CRB1,-0.294
ATGAAGGCAAAACAGTGCTATT,sensor-assay potency score (higher = more potent),CRB3,-1.64
TTCAAATCCTTGAAGCACCGGC,sensor-assay potency score (higher = more potent),CRB1,0.589
TTTAATGACAAACTCAACTTAC,sensor-assay potency score (higher = more potent),CREB5,-0.383
TTGAAGAACATTCATTGACGTC,sensor-assay potency score (higher = more potent),CRB1,-0.696
TTTATATTGTCAATAGCTCTGT,sensor-assay potency score (higher = more potent),CRB1,0.0403
TTTGAGAAATTGCTCTTCCTGA,sensor-assay potency score (higher = more potent),CRB1,-0.258
TGGGAGAACTGCTCCTCGCTAC,sensor-assay potency score (higher = more potent),CRB3,-1.03
TTCATTGACGTCTTCTTCGCAG,sensor-assay potency score (higher = more potent),CRB1,0.387
TTCTTCATGACCTCGGTCTTGT,sensor-assay potency score (higher = more potent),CPNE5,0.503
TGCTCCTCGCTACTGGGCCGGT,sensor-assay potency score (higher = more potent),CRB3,-1.75
TTATGTGTTAACAACAACTGTT,sensor-assay potency score (higher = more potent),CREB5,-0.0254
TTGTCGATGACTTCGGTGCGCC,sensor-assay potency score (higher = more potent),CPNE5,-0.869
TTGCATCGTACTGAGTTCGAGA,sensor-assay potency score (higher = more potent),CPNE5,-0.62
TTCTTGTCCAGCTTGTTGGCAC,sensor-assay potency score (higher = more potent),CPNE5,-0.22
TTAACAGGCAACAACCACCAGA,sensor-assay potency score (higher = more potent),CREB5,-0.508
TTGTCCAGGAGGTTCCTGCAGG,sensor-assay potency score (higher = more potent),CPNE5,-0.916
TATTATTACATTTGCATCCCTT,sensor-assay potency score (higher = more potent),CRB1,-0.226
TTCTCATTTGCAGAAGTGGTCT,sensor-assay potency score (higher = more potent),CRB3,-0.965
TTGGTCTGCGCCATGTCCGAGA,sensor-assay potency score (higher = more potent),CPNE5,-1.04
TTGCAGAAGTGGTCTGTATTTG,sensor-assay potency score (higher = more potent),CRB3,-1.49
TTGCCATCGGAGCTGGAGCTGG,sensor-assay potency score (higher = more potent),CRB3,-1.68
TATTCTCATTTGCAGAAGTGGT,sensor-assay potency score (higher = more potent),CRB3,-1.61
TTGGCTTTCACACCAATCCTTT,sensor-assay potency score (higher = more potent),CRB1,-1.07
TCCGTCTGCCGCTTCTCCCGAA,sensor-assay potency score (higher = more potent),CRB3,-1.23
AAGACCACGATGATAGCAGTGA,sensor-assay potency score (higher = more potent),CRB3,-0.0143
TTACTTGTAAGTTTATTGCTGC,sensor-assay potency score (higher = more potent),CREB5,0.486
TTTGAAGTACCTTCTTCCCTGC,sensor-assay potency score (higher = more potent),CRB3,0.11
TTAGATATCCTTGTGATTCTTT,sensor-assay potency score (higher = more potent),CREB5,0.29
TAGATCAAAACGGAGGTTCTGC,sensor-assay potency score (higher = more potent),CPNE5,-0.116
TTAAGTATAGCTTAGCTGCTGC,sensor-assay potency score (higher = more potent),CREB5,-0.267
TAGAACATTGTATTTGAACTGA,sensor-assay potency score (higher = more potent),CREB5,-0.137
TGGACGCAGGTTGCCATCGGAG,sensor-assay potency score (higher = more potent),CRB3,-1.88
TTATATTGTCAATAGCTCTGTC,sensor-assay potency score (higher = more potent),CRB1,0.532
TTGAATGTTGTACATTTTCCTT,sensor-assay potency score (higher = more potent),CRTAM,-1.1
TAGCTCTGGCCTGATAGGGAGG,sensor-assay potency score (higher = more potent),CRX,-0.851
TTTTGCTTTCTGATAACTGAAG,sensor-assay potency score (higher = more potent),CRTAM,-1.15
TGTAAGCTGAACACCGAGCTGT,sensor-assay potency score (higher = more potent),CRX,0.575
TTTGTGCTTACAGAGTCGCTGT,sensor-assay potency score (higher = more potent),CRTAM,-0.405
